This is a sample that favours compounds with a hit; in the whole collection about 4% have one here.
TRHR agonist = activates the human TRH receptor. AID 493084. activation, % at 2 µM. TRHR cells, calcium flux fluo-8, FDSS agonist mode. P34981. actives 0.18% (n = 360,000); further: 0% is about no effect
Target sequence (P34981 whole entry, looked up): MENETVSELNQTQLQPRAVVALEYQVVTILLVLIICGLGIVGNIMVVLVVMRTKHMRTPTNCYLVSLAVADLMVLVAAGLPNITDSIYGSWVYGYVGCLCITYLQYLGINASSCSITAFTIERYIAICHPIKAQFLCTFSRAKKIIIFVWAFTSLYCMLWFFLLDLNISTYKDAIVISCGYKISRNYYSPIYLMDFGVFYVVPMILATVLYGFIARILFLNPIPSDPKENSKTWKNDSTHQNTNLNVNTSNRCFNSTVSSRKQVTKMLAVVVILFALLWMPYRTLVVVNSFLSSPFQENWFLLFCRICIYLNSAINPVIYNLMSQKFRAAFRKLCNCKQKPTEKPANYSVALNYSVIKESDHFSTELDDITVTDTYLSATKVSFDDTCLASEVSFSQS
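Agonist-mode FDSS calcium read (Ex 480/Em 530, 1 s cycles) in 1536-well TRHR cells with fluo-8 dye, after 10-cycle baseline and 23 nL compound addition; TRH at EC20 (10 nM final) added afterwards for the enhancer phase.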
Glioma ERSR ind = ER stress response induction in glioma; Potency, µM, for the others: top-dose activation, usual class: activators; actives 0.02% (n = 420,000); U87-MG GRP78 promoter luciferase reporter, 16 h; AID 602332; active means well fitted activation curve with a large enough effect; inconclusive means small, poorly fitted or top-dose-only effect; inactive means no such curve, though single readings can be large or run the other way; further: potency means the concentration at half of the fitted maximal effect; series mostly up to about 76 µM; % of control where 0% means no effect; nearly all actives have a fitted effect of over 35% in size
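Stably transfected U87-MG glioma cells carrying a GRP78-based luciferase sensor; 16 h compound incubation. Luminescence end-point read 10 min after Bright-Glo addition at room temperature.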
D1 agonist = agonists of human D1 dopamine receptor. activation, % at 2 µM. AID 504660. P21728. actives 1% (n = 360,000). HEK293 T-REx D1 cells, calcium flux, agonist mode; further: 0% is about no effect
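Agonism was scored from calcium flux recorded over 180 s (1 read/s) after pintool compound addition, following a 10-cycle baseline. Cells were inducible force-coupled HEK293 TREx D1, plated overnight at 30 C and loaded with no-wash calcium dye.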
D1 PAM = human D1 dopamine receptor positive modulation; P21728; HEK293 TREx D1 cells, calcium flux, dopamine EC20 potentiation; potentiation, % at 10 µM; actives 0.036% (n = 360,000); AID 504651; in the data active means potentiation above about 30%; further: 0% is about no effect
D1 antagonist = blocks dopamine activation of the human D1 receptor. AID 504652. activity change, negative = inhibition, % at 10 µM. actives 3.2% (n = 360,000). HEK293 TREx D1 cells, calcium flux, dopamine EC80; stronger effect = lower value. P21728; in the data active means activity change below about -30%; further: on the % scale 0 is the no-effect control and ±100 the full control effect
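Cells carrying a force-coupled, tetracycline-inducible human D1 receptor report calcium flux. Each well gets a 10 s baseline, compound with 180 s monitoring, then an EC80 dopamine stimulus with a second 180 s kinetic read.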
TRHR enhancer = TRH receptor (human) allosteric enhancement; P34981; TRHR cells, fluo-8 calcium fluorescence, EC20 TRH enhancement; enhancement, % at 2 µM; actives 0.66% (n = 360,000); AID 493056; in the data active means enhancement above about 30%; further: 0% is about no effect
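Enhancer read-out: after compound pinning and an initial kinetic agonist-mode read, an EC20 of TRH (10 nM final) was injected and fluo-8 calcium signal (Ex 480/Em 530) followed at 1 s/cycle for 100 cycles in TRHR-expressing cells.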
Numbers without * were called inactive; ? = inconclusive; . = no result shown. Unless noted, no stated cut-off is given here; in the data, active means activation above about 30%; inactive means the rest.

SMILES | TRHR agonist | Glioma ERSR ind | D1 agonist | D1 PAM | D1 antagonist | TRHR enhancer
CCSc1nnc(NC(=O)Cc2ccc(OC)cc2)s1 | -1.8 | 0.8% | -0.1 | -9.4 | -47.3* | 5.5
CN(C)CCn1c2c(c(SCC(=O)Nc3cccc(C(F)(F)F)c3)nc1=O)CCCC2 | 0.0 | -3.4% | 12.3 | 4.3 | 2.8 | 6.7
COC(=O)c1ccc(NC(=O)CN2C(=O)C3C4C=CC(C4)C3C2=O)cc1 (configuration not stated) | 0.2 | 2.6% | 1.9 | 6.7 | -8.6 | 3.8
O=C(CN1C(=O)C2C3C=CC(C3)C2C1=O)Nc1ccc(C(=O)O)cc1 (configuration not stated) | 0.8 | -7.0% | 6.3 | -3.0 | -30.0* | -3.0
Cc1nc(NCCc2ccccc2)c2nnn(Cc3ccccc3Cl)c2n1 | 0.3 | -4.0% | 7.1 | 4.3 | -4.8 | 2.8
CCCCCCCC/C=C/CCCCCCCCOP(=O)([O-])OCC[N+](C)(C)C | . | -2.9% | . | . | . | .
COc1cc(NC(=O)CN2c3ccccc3CC2C)cc(OC)c1OC (configuration not stated) | 0.2 | -1.3% | -1.0 | -1.7 | -5.5 | -1.9
Cc1ccc(N2CCN(C(=O)c3ccccc3)CC2)c(C)c1 | 0.9 | -2.0% | 0.7 | -1.9 | -12.6 | 0.4
CC(O)[C@H]1CC[C@H]2[C@@H]3CC[C@H]4C[C@H](O)CC[C@]4(C)[C@H]3[C@H](O)C[C@]12C (some centres not stated) | -0.8 | -0.8% | 71.7* | -2.8 | -50.1* | -3.6
CCOc1ccc(C2=C/C(=C/c3cccnc3)C(=O)O2)cc1 | 16.7 | 2.2% | 65.2* | -2.0 | -13.6 | -1.0
Cn1c(CSCc2ccc(Cl)cc2)nnc1SCC(=O)Nc1nccs1 | -1.0 | 1.6% | 19.1 | -8.7 | -49.4* | -6.3
CCc1noc(C)c1C(=O)N1CCN(c2cccc(C)c2C)CC1 | 0.1 | -3.4% | 4.1 | -6.1 | -30.5* | -1.5
COc1ccccc1OCCSc1ncnc2nc[nH]c12 | 0.0 | -0.7% | -0.8 | 1.1 | -7.4 | 5.7
Brc1ccc(C2C3=C(Nc4ncnn42)c2ccccc2OC3c2ccncc2)cc1 (configuration not stated) | 0.6 | -1.1% | 0.9 | 1.6 | . | -1.6
COc1ccccc1NC(=O)NNC(=O)c1cc2ccccc2cc1O | 1.5 | 8.3% | 17.1 | -11.4 | -34.3* | -0.5
CC(Sc1nc(-c2ccccc2)cc(C(F)(F)F)n1)C(=O)NCc1ccco1 (configuration not stated) | -0.4 | -8.2% | 4.1 | -3.4 | 3.3 | 13.1
O=C(COC(=O)c1ccc(Cl)nc1)Nc1ccc2ccccc2c1 | 0.2 | -0.3% | 3.0 | -5.9 | -14.5 | 6.3
COCCN(Cc1nc2ccccc2c(=O)[nH]1)C(=O)c1cccc(S(=O)(=O)N2CCCC2)c1 | 0.4 | -0.3% | 1.6 | 0.2 | -55.2* | 2.5
O=C1c2cccc3c(O)ccc(c23)C(=O)N1Cc1ccccc1 | 154.0* | -7.6% | 365.6* | 18.2 | 48.2 | 40.0*
COc1ccc(N(C(=O)c2ccco2)S(=O)(=O)c2ccc(F)cc2)cc1 | 0.8 | -2.5% | 6.7 | -10.4 | -57.7* | 2.8
COc1ccc(C2CC(=O)c3cnc(NC(=O)c4ccccc4)nc3C2)cc1OC (configuration not stated) | -0.4 | -1.5% | -2.6 | -7.7 | -8.7 | 2.5
CN(Cc1ccccc1)C(=O)c1ccc(NC(=O)Cc2cccc(NC(=O)C3CCN(C(=O)C4CC4)CC3)c2)cc1 | -0.3 | -3.3% | 251.5* | 2.5 | -21.5 | 1.0
COc1ccc(NC(=O)CCN2CCN(S(=O)(=O)c3ccc(C(C)C)cc3)CC2)cc1 | -1.6 | -5.8% | -0.8 | 0.1 | -3.4 | 2.2
Cc1cccc(N2CCN(C(=O)C3CCCN(S(=O)(=O)c4ccc5c(c4)oc(=O)n5C)C3)CC2)c1C (configuration not stated) | -1.0 | -1.5% | 3.8 | -1.5 | -30.8* | -5.9
CC(=O)OCC#CCSc1nc2ccccc2n1C | 0.7 | -1.2% | -0.7 | -8.3 | 13.2 | -2.4
SMILES | TRHR agonist | Glioma ERSR ind | D1 agonist | D1 PAM | D1 antagonist | TRHR enhancer
O=C(Nc1nc(-c2ccc(F)c(F)c2)cs1)c1ccc(OCC2CCCO2)cc1 (configuration not stated) | 1.4 | -4.4% | 10.4 | 1.7 | -17.2 | 4.9
Cc1cccc(-c2nnc(NC(=O)c3cccs3)s2)c1 | 1.0 | 4.9% | 1.1 | 0.3 | -41.2* | -2.1
CCOC(=O)c1cc2c(n(-c3ccc(Cl)cc3)c1=O)CCCC2=O | -0.5 | 0.5% | -1.9 | -9.2 | -30.4* | 10.2
COC(=O)c1ccc(C(=O)NC2CCCc3c2cnn3-c2ccc(C)c(C)c2)cc1 (configuration not stated) | 0.0 | -4.1% | 11.5 | -1.7 | -21.4 | 35.4*
CN(CC(=O)Nc1cccc(F)c1)C(=O)c1cccc2ccccc12 | 0.0 | -2.5% | 6.2 | . | -7.5 | 1.9
NNC(=O)c1sc2cc(C(F)(F)F)cnc2c1-c1cccs1 | 2.5 | -3.2% | -0.2 | 0.3 | -4.4 | 2.3
CC1COc2ccccc2N1S(=O)(=O)c1ccc(Cl)cc1 (configuration not stated) | 0.2 | -2.7% | 5.2 | 2.5 | 14.0 | -3.8
OCc1ccccc1OCCCN1CCC(Cc2ccccc2)CC1 | -0.2 | 1.4% | 4.8 | -5.5 | -39.2* | 1.5
Fc1cccc(NC(=S)NCCc2ccccc2)c1 | -0.1 | 2.2% | 19.4 | -7.7 | -38.5* | -3.9
CCOC(=O)CSc1nnc(CSc2nc3sc4c(c3c(=O)[nH]2)CCC4)n1-c1ccccc1 | -0.2 | -4.1% | 1.0 | 1.1 | 1.1 | 4.0
Cc1ccc(OCC(=O)Nc2ccc3oc(=O)ccc3c2)c(C)c1 | -0.1 | 1.6% | 2.9 | -6.5 | -55.5* | 0.2
CCOc1cc(C(=O)Nc2ccc3oc(-c4ccc(CC)cc4)nc3c2)cc(OCC)c1OCC | 1.4 | -2.4% | 3.9 | -0.5 | -11.2 | 36.2*
O=C(CSc1nnnn1C1CC1)N1CCN(c2cccc(Cl)c2)CC1 | . | -3.8% | . | . | . | .
N#CCCn1c(=O)c(-c2ccc(Cl)cc2)nc2cnc(Oc3ccccc3)nc21 | . | -5.2% | . | . | . | .
O=C(CN1CCN(S(=O)(=O)c2ccc(Cl)cc2)CC1)Nc1ccc2c(c1)OCO2 | . | 1.5% | . | . | . | .
O=C(Nc1ccc(S(=O)(=O)Nc2ncccn2)cc1)C1CC(=O)N(c2ccccc2)C1 (configuration not stated) | -0.4 | -3.3% | 6.0 | 2.9 | -2.3 | 3.9
CN(CC(=O)Nc1ccc(F)cc1)C(=O)COC(=O)CNC(=O)c1ccc(Cl)cc1Cl | -0.3 | -3.3% | 0.7 | -6.0 | -14.3 | 3.5
Cc1ccc(-c2nc(C)c(CCNC(=O)c3cccs3)s2)cc1 | -0.8 | 2.4% | -0.6 | -5.9 | -25.1 | -5.3
O=C(Nc1ccccc1)Nc1cccc(C(F)(F)F)c1 | 0.6 | 3.6% | 22.1 | -2.4 | -36.8* | -0.7
Cc1cc(/C=C2\SC(=O)NC2=O)c(C)n1-c1ccc(N(C)C)cc1 | -0.1 | 1.9% | -3.2 | -9.9 | -51.9* | -1.2
CCOc1ccc(N(CC(=O)Nc2cccc(Cl)c2)S(=O)(=O)c2c(C)noc2C)cc1 | 1.1 | -4.2% | 4.3 | -6.2 | -36.2* | 6.4

Source: PubChem BioAssay
